USP17 inh = blocks human USP17 ubiquitin-rhodamine cleavage; A8MUK1; purified USP17, Ub-rhodamine cleavage fluorescence, 3 h; inhibition, % at 50 µM; 6.5% of 47,000 active
Target sequence (A8MUK1 whole entry, looked up): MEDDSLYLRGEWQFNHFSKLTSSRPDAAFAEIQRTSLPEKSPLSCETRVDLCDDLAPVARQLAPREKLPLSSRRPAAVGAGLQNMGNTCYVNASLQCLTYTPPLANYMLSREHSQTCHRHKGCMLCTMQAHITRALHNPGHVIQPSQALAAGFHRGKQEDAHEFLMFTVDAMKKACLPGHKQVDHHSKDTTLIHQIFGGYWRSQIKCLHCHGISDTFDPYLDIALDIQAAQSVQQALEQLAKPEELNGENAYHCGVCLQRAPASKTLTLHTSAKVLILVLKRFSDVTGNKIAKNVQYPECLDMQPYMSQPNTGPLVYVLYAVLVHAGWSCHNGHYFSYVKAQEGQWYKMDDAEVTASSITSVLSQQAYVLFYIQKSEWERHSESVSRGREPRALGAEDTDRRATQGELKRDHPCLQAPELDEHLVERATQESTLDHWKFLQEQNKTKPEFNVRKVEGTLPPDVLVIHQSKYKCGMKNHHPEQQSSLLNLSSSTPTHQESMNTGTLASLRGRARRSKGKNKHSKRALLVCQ
USP8 block = blocks human USP8 ubiquitin-rhodamine cleavage. purified USP8, Ub-rhodamine cleavage fluorescence, 30 min. inhibition, % at 20 µM. 4.2% of 47,000 active. P40818
USP7 block = inhibitors of human USP7 deubiquitinase; Q93009; purified USP7, Ub-rhodamine cleavage fluorescence; inhibition, % at 20 µM; 0.3% of 47,000 active
USP30 inh = human USP30 deubiquitinase inhibition; inhibition, % at 25 µM; Q70CQ3; 5.3% of 47,000 active; purified USP30, Ub-rhodamine cleavage fluorescence; AID 1645860
USP28 block = human USP28 deubiquitinase inhibition; Q96RU2; purified USP28, Ub-rhodamine cleavage fluorescence, 30 min; inhibition, % at 25 µM; 3% of 47,000 active
USP10 inh = blocks human USP10 ubiquitin-rhodamine cleavage. purified USP10, Ub-rhodamine fluorescence, 60 min. AID 1645856. 1.1% of 47,000 active. inhibition, % at 20 µM
* marks the source's active call; other numbers are inactive results. Compounds with a hit are over-represented: about 13% of the library has one in this group of screens. Cut-off read from the data, not from the text of the source: active = inhibition above about 30%; inactive = the rest.

SMILES | USP17 inh | USP8 block | USP7 block | USP30 inh | USP28 block | USP10 inh
CCN1[C@H]2CCN(C(=O)c3ccc(OC)cc3)CC[C@@H]2Oc2ccccc2S1(=O)=O | -1 | 15 | 2 | 22 | 2 | 0
Cc1cc(-c2ncc[nH]2)nc(C2CCN(C(=O)C(C)C)CC2)n1 | 11 | 2 | 4 | 11 | 2 | 0
Cc1noc2ncnc(N(Cc3ccco3)CC3CCCO3)c12 (centres undefined) | 3 | 7 | -1 | 0 | 6 | -3
N#Cc1cccc(NC(=O)c2ccc3c(=O)n4c(nc3c2)CCCCC4)c1 | 36* | 25 | -99 | 29 | 23 | 3
Cn1c(=O)c2c(nc3n(CCCCO)c(-c4ccccc4)cn23)n(C)c1=O | 0 | -13 | -4 | 17 | 14 | 0
CCOC(=O)c1cc2c(CSc3ccccc3)nn(C)c2s1 | 28 | 28 | 10 | 36* | 34* | 9
COc1ccc(C(=O)Nc2ccc3nc(C)c(C)nc3c2)cc1 | -5 | -7 | 3 | -10 | 21 | 0
O=C(NCCCN1CCN(c2ccc(F)cc2)CC1)c1ccc2c(=O)n(CCc3ccccc3)c(=O)[nH]c2c1 | 31* | 30* | 6 | 42* | 20 | 3
Cc1ccc(Cn2c(C(=O)O)c(CNCCC3=CCCCC3)c3ccccc32)cc1 | 24 | 21 | -91 | 16 | 39* | 10
CC(C)N(C(=O)COC(=O)c1cc(S(=O)(=O)N2CCCCC2)ccc1N1CCOCC1)c1ccccc1 | 5 | 20 | 12 | 26 | 20 | 10
Cc1ccc(-c2nnn(CC(=O)N(c3ccccc3C)C(C(=O)NC3CCCC3)c3ccncc3)n2)o1 (centres undefined) | 41* | -19 | -7 | -207 | -46 | -5
O=C(Nc1ccc(Cl)cc1Cl)c1ccn(COc2ccccc2F)n1 | 36* | 20 | 5 | 45* | 18 | 0
Cc1ccc(NC(=O)Cn2cccc2-c2nnc(C3CC3)o2)cc1C | -1 | 0 | -42 | 1 | -2 | 0
Nc1nonc1C(=O)N1CCC(c2c(C(=O)N3CCOCC3)sc3ccccc23)C1 (centres undefined) | 4 | 7 | -5 | 7 | 7 | -2
Cc1cc(OCC(=O)NC2CCCCCC2)c(C(C)C)cc1Cl | 11 | 8 | -4 | 25 | 9 | 12
O=C(c1cc(C2CC2)[nH]n1)N1CCCCC1 | 17 | 22 | -6 | 8 | 12 | 1
Cc1ncnc2nc[nH]c12 | 2 | 0 | 3 | 9 | 5 | 1
O=C(Cn1cncc(C(=O)NC2CCCC2)c1=O)Nc1cccc(F)c1 | 82* | 3 | 0 | 0 | -4 | 0
O=C(Cn1cnc2ccccc21)Nc1ccc2c(c1)CCC2 | 32* | 15 | 5 | 53* | 27 | -1
CC1=C(C(=O)Nc2ccccn2)C(c2ccc3c(c2)OCO3)n2ncnc2N1 (centres undefined) | 12 | 16 | 5 | 18 | 33* | 2
CCN(CC)c1cc(C)c2cc(NC(=O)c3ccncc3)ccc2n1 | -17 | -11 | -8 | -20 | 71* | -10
Nc1nc(OCc2ccccc2)c2[nH]c(/C=C/c3cccs3)nc2n1 | 17 | 72* | 5 | 84* | 67* | 15
Cc1cccc(C)c1NC(=O)CN1C(=O)c2cccnc2Sc2ccccc21 | 4 | -17 | -3 | -58 | -14 | -4
Cc1cc(C)n(-c2ccc(C(=O)NCc3cn4cc(C(F)(F)F)cc(Cl)c4n3)cc2)n1 | 37* | -3 | 1 | 0 | 19 | -2
COc1ccc(C(=O)N2CCN(c3ccc(C#N)cc3)CC2)cc1 | -2 | 4 | -77 | 8 | -4 | 1
SMILES | USP17 inh | USP8 block | USP7 block | USP30 inh | USP28 block | USP10 inh
COc1ccc(NC(=O)c2cc(-c3cccnc3)n[nH]2)cc1Cl | 44* | 65* | 2 | 94* | 91* | 9
CCCN1CCN(C(=O)c2cn3ccnc(-c4ccccc4)c3n2)CC1 | 0 | 1 | -1 | 0 | 1 | -5
O=C(NC1CCCC1)N1C2CCC(O)(CC2)C1CN1CCOCC1 (centres undefined) | 11 | 10 | 7 | 27 | 7 | 2
COc1ccccc1CNC(=O)CC1c2ncccc2C(=O)N1c1ccccc1 (centres undefined) | -14 | -10 | -1 | -16 | -9 | -2
O=C(COC(=O)C1CCCCC1)Nc1ccc(Oc2ccccc2)cc1 | 31* | 11 | 13 | 28 | 11 | 12
O=C(COc1ccc(Cl)cc1)NCc1nnc(SCC(=O)NCc2ccc3c(c2)OCO3)o1 | 70* | 30 | 0 | 26 | 0 | 1
CC(C)Cn1c(=O)c2nscc2n(CC(=O)NCc2ccccc2)c1=O | 9 | 39* | -48 | -42 | -4 | -7
O=c1c2nnn(-c3ccccc3)c2ncn1Cc1cccc(F)c1 | 0 | 17 | -2 | -45 | -20 | 4
O=C(CSc1nnc(-c2cccnc2)o1)Nc1ccc(F)cc1 | 16 | 16 | 8 | 27 | 3 | 0
COc1ccc(N2CCn3c(SCC(=O)Nc4ccccc4)nnc32)cc1 | 26 | 14 | 8 | 43* | 5 | 5
CCc1ccc(NC(=O)Cc2nnc(-c3ccc4ncccc4c3)o2)cc1 | 63* | 51* | 2 | 43* | 21 | -5
O=C(Cn1c(=O)n(CCCC(=O)N2CC=C(c3ccccc3)CC2)c(=O)c2ccccc21)NCCC1=CCCCC1 | 52* | 6 | 0 | 17 | -2 | 12
Cc1cccc(N2C(=O)N(c3ccccc3)C3CS(=O)(=O)CC32)c1 (centres undefined) | 7 | 10 | 1 | 25 | 2 | -3
CC(CCc1ccccc1)NC(=O)C(=O)c1cn(CC(=O)N2CCOCC2)c2ccccc12 (centres undefined) | 44* | 1 | -2 | 50* | 9 | -2
COc1ccc(Cl)cc1-n1nnc(C(=O)Nc2ccc(C)cc2C)c1C | 31* | 19 | 6 | 13 | 24 | 4
O=C(Nc1cc(F)c2nc(N3CCOCC3)ccc2c1)C1CCCC1 | 18 | 57* | -6 | -28 | -17 | -3
COc1ccc(Nc2nc(C(=O)NCc3ccc4c(c3)OCO4)cc3occc23)cc1 | 63* | 67* | -6 | -37 | 25 | 33*
CSc1ccc(CNC(=O)Cc2c(C)n[nH]c2C)cc1 | 15 | 17 | 1 | 34* | 8 | 2
COc1ccc(OCCCn2c(CNC(=O)c3ccco3)nc3ccccc32)cc1 | 41* | 16 | -2 | 48* | 9 | 0
